# FLuc modulator: qHTS profiling assay for firefly luciferase inhibitor/activator using purifed enzyme and Km concentrations of substrates (counterscreen for miR-21 project); Luciferin 4-monooxygenase (Photinus pyralis), P08659; purified FLuc, Km substrates, luminescence inhibition; Potency, µM (highest dose often 57.5 µM), usual class: inhibitors; hit rate 6.9% among 360,000; AID 588342, 2011; further: nearly all actives have a fitted effect of over 55% in size
# Target sequence (P08659 whole entry, looked up): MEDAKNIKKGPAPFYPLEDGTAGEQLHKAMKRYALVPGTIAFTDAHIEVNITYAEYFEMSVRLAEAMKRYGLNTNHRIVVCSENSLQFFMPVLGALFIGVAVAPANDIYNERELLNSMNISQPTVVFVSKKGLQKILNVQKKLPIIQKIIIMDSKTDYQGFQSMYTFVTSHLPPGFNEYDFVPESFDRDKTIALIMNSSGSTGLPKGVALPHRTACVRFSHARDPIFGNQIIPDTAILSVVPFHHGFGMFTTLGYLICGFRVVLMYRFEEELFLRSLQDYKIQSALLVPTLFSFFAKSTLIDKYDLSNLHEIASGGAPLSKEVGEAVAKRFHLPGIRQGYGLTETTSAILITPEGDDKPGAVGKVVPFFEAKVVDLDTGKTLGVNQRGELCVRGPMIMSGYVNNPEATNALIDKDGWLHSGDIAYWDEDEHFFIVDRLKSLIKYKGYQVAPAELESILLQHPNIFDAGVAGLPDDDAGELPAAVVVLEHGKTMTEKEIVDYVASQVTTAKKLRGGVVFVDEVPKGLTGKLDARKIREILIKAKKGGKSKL
#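 Purified P. pyralis luciferase, 10 nM final, with Km-level 10 uM D-luciferin and 10 uM ATP in 50 mM Tris acetate pH 7.5, 10 mM Mg acetate, 0.01% Tween-20, 0.05% BSA; 6-point qHTS titration about 60 µM downward; luminescence read.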
# Rab9 promoter act: qHTS Assay for Rab9 Promoter Activators. Potency, µM (top dose mostly 9.22 µM), most hits filed as activators. hit rate 2.8% among 320,000. AID 485297, 2010. Huh7 Rab9 promoter-luciferase reporter, luminescence, 24 h; further: nearly all actives have a fitted effect of over 60% in size
#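 Measured in stably transfected Huh7 cells bearing a Rab9 promoter–luciferase construct: 24 h compound treatment at 37 °C, followed by luminescence detection.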
# NPC1 promoter act: qHTS Assay for NPC1 Promoter Activators; AID 485313, 2010; hit rate 2.4% among 320,000; Potency, µM (top dose mostly 9.22 µM), hits mostly activators; Huh7 NPC1 promoter luciferase reporter, 24 h; further: nearly all actives have a fitted effect of over 60% in size
#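 Stably transfected Huh7 (NPC1 promoter→luciferase), 1500 cells/well in Opti-MEM + 10% FBS, 2 h settle, then compound 24 h at 37 °C. Luminescence after 10 min with Amplite reagent.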
# ELG1 genotoxic: qHTS screen for small molecules that induce genotoxicity in human embryonic kidney (HEK293T) cells expressing luciferase-tagged ELG1; HEK293T ELG1-luciferase reporter, luminescence, 16 h; Potency, µM (top dose mostly 46 µM), most hits filed as activators; hit rate 1.3% among 330,000; AID 504466, 2011; further: nearly all actives have a fitted effect of over 60% in size
#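 HEK293T cells expressing luciferase-tagged ELG1 were exposed to compound or DMSO vehicle for 16 hr at 37 °C and 5% CO2. Luciferase activity was then measured with ONE-Glo after 30 min at room temperature.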
# SMN2 splice up: qHTS Assay for Enhancers of SMN2 Splice Variant Expression | HEK293 SMN2-luciferase splicing reporter, luminescence, 30-36 h | Potency, µM (series often up to 46.1 µM), hits mostly activators | hit rate 2.8% among 210,000 | AID 1458, 2008; further: nearly all actives have a fitted effect of over 55% in size
#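 qHTS luciferase splicing reporter: luminescence rises when SMN2 exon 7 is included in transfected HEK293 cells. Compound exposure lasted 30-36 h at 37C, with 4.5 mM final sodium butyrate as control, followed by a ONE-Glo read.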
# Numbers stand for hits; - = inactive; ? = inconclusive; . = no result given; [ ] = dose if it differs, or a comment. Only some compounds are listed: those with a hit (about 7.5% of all), similar ones and a draw of the others. The call rests on the fitted dose curve; in most records, active means well fitted curve in the direction sought with a large enough effect; inconclusive means small, poorly fitted or top-dose-only effect, or another doubt; inactive means no such curve, though single readings can be large; an effect the other way counts as inactive or inconclusive.
SMILES,FLuc modulator,Rab9 promoter act,NPC1 promoter act,ELG1 genotoxic,SMN2 splice up
CCOc1ccc(C(=O)Nc2cc(-c3nc4cc(OC)ccc4o3)ccc2C)cc1[N+](=O)[O-],6.75µM,.,.,.,-
COc1ccc(NC(=O)N2CCCc3ccccc32)cc1,?,-,-,-,-
CCOc1ccccc1NC(=O)Cn1c(=O)n(-c2ccc(C)cc2)c(=O)c2c1cnn2C,-,.,.,.,-
COc1ccc(CCN2CC(C(=O)N(C)Cc3c(C)n[nH]c3C)CCC2=O)cc1 (stereo not drawn),-,-,-,-,.
Cc1ccc(NC(=O)CNC(=O)c2ccco2)cc1,?,4µM,?,-,.
Cc1nnc(NC(=O)COc2ccc3c(C)cc(=O)oc3c2)s1,-,-,-,-,-
CN(C)c1oc(-c2ccccc2Cl)nc1P(=O)(c1ccccc1)c1ccccc1,-,-,-,-,-
CCCn1c(=O)c(C(=O)N/N=C/c2ccccc2F)c(O)c2ccccc21,-,2.2µM,?,?,13µM
COc1cc2c(cc1OC)/C(=C/C(=O)c1ccc(C)cc1)NCC2,17µM,-,-,-,.
NC(=O)c1cc2ccccc2o/c1=N/NC(=O)c1cccs1,-,-,-,-,-
COc1cc(/C=C2\SC(=S)N(N3CCOCC3)C2=O)ccc1O,-,-,-,-,.
O=C(O)c1cc(-c2cccs2)nc2ccc(Br)cc12,19µM,-,-,-,.
O=C(CSCc1ccc(Cl)cc1Cl)Nc1ccc(O)cc1C(=O)O,?,-,-,-,.
O=c1[nH]c2ccc(NCc3ccc(-c4ccccc4F)o3)cc2[nH]1,-,.,.,.,.
O=C(N/N=C/c1ccc2c(c1)OCO2)c1cc(-c2ccco2)nc2ccccc12,0.849µM,-,-,-,.
COc1ccc(OC)c(C2CC(=O)N3CN(c4ccccc4)CSC3=C2C#N)c1 (stereo not drawn),?,-,-,-,-
Cc1ccc2nc(-c3cccc(S(=O)(=O)N4CC(C)OC(C)C4)c3)cn2c1 (stereo not drawn),13.5µM,-,-,?,.
S=c1[nH]nc(COc2ccccc2)n1/N=C/C(Cl)=C/c1ccccc1,-,-,-,-,-
C[C@@H]1CC=C[C@H]2[C@H]1C(=O)N(Cc1ccccc1)[C@H]2c1ccc(-c2cc3ccccc3s2)cc1F,1.7µM,?,?,?,.
CCOCCc1nn2c(=O)cc(COC(=O)c3ccccc3Br)nc2s1,-,.,.,.,.
COc1ccccc1N1CCN(S(=O)(=O)c2cc(C(=O)Nc3ccc(Oc4ccccc4)cc3)ccc2F)CC1,-,.,.,.,.
O=C(CSc1nc(-c2ccc(F)cc2)cs1)N1CCOCC1,?,?,-,18.4µM,-
CCCC(=O)N/N=C1\CS(=O)(=O)N(C)c2ccsc21,-,-,-,-,-
Cc1ccc(-c2cc(C(F)F)n3ncc(C(=O)N4CCCc5ccccc54)c3n2)cc1,-,-,-,-,-
CN(C)CCCNC(=O)c1ccc(/C=N/O)nc1,10.7µM,2.82µM,2.51µM,?,.
SMILES,FLuc modulator,Rab9 promoter act,NPC1 promoter act,ELG1 genotoxic,SMN2 splice up
CCOc1ccc2nc(NC(=O)CSc3nnc(-c4ccncc4)n3CC3CCCO3)sc2c1 (stereo not drawn),2.4µM,?,?,?,-
C(=N/Nc1nc(-c2ccccc2)cc(-c2ccccc2)n1)/c1cccnc1,2.69µM,-,-,-,2.51µM
Cc1ccc(/C=N\NC(=O)c2ccc(Cn3cc(Br)c([N+](=O)[O-])n3)o2)o1,-,-,-,-,.
O=C(CCCN1C(=O)/C(=C\c2ccco2)SC1=S)Nc1ccc2ccccc2c1,-,-,-,-,-
O=C1/C(=C/c2cccnc2)SC(=S)N1CC1CCCO1 (stereo not drawn),?,-,-,-,-
Cc1ccc(-n2cc3c(=O)n(C)c(=O)n(C)c3c2)cc1C,?,-,-,-,-
Cc1[nH]n(-c2ccccc2)c(=O)c1/C=N/NC(=O)COc1ccccc1[N+](=O)[O-],21µM,-,-,-,-
CC1CCN(S(=O)(=O)c2ccc3c(c2)NC(=O)CS3)CC1,-,-,-,-,.
O=C(Nc1ccc(Cl)c(Cl)c1)c1cc(S(=O)(=O)N2CCN(c3cccc(Cl)c3)CC2)ccc1F,-,.,.,.,.
CCOc1ccc(-c2nn(CC(=O)NC3CCCCC3)c3c2cnc2ccc(C)cc23)cc1,-,.,.,.,.
Cc1[nH][nH]c(=O)c1C=NCc1ccc(Cl)cc1,-,-,-,-,-
c1ccc(-c2nnn(C34CC5CC(CC(C5)C3)C4)n2)cc1,17µM,-,-,?,?
Cc1c(C(=O)N2CCc3ccccc32)oc2ccccc12,0.95µM,3.5µM,?,3.7µM,3.5µM
Cn1c(N)c(C(=O)COC(=O)CCOc2ccc(C(C)(C)C)cc2)c(=O)n(C)c1=O,21.3µM,-,-,-,-
COc1ccc(NC2CCCN(C(=O)c3ccccc3C(F)(F)F)C2)cc1 (stereo not drawn),-,-,-,-,.
Cc1cc(C(=O)Cn2nc(C(=O)O)c3ccccc3c2=O)c(C)n1-c1cccc(C(F)(F)F)c1,-,-,-,-,.
CCC(=O)Nc1nc2cc(OC)ccc2s1,12µM,1.4µM,2.2µM,?,?
O/N=C/c1ccc(OCc2ccccc2F)c(Cl)c1,2.69µM,1.58µM,?,5.17µM,7.94µM
CC(C)(C)n1ncc2c(=O)n(CC(=O)Nc3ccc(Cl)cc3)cnc21,-,-,-,-,-
COc1cccc(NC(=O)Nc2ccccc2SC)c1,17µM,-,-,-,-
CCCCNC(=O)c1nnn(-c2ccccc2)c1N,?,?,?,?,13µM
Cc1cc(Cl)ccc1OCC(=O)Nc1cccc(S(=O)(=O)N2CCCC2)c1,9.5µM,-,-,-,.
CCOc1cc(/C=C2\C(=O)ON=C2c2ccccc2)cc(Br)c1O,9.5µM,-,-,?,.
CCOC(=O)CN1C(=O)C2(OCCCO2)c2cc(Br)ccc21,-,-,-,-,.
CSc1ncc(-c2ccc(Cl)cc2)[nH]1,9.53µM,3.16µM,3.16µM,?,.
SMILES,FLuc modulator,Rab9 promoter act,NPC1 promoter act,ELG1 genotoxic,SMN2 splice up
CN1CCN(c2ncc3nc(-c4ccc(Cl)cc4)c(=O)n(CCC#N)c3n2)CC1,.,.,.,.,-
COc1cccc(N2CCN(c3cnc4ccccc4n3)CC2)c1,24µM,1.6µM,?,-,-
Clc1ccc(/C=C/c2nc3ccccc3[nH]2)cc1,0.076µM,0.2µM,0.1µM,0.58µM,0.79µM
Cc1ccc(NC(=O)C(Cc2c[nH]c3ccccc23)NC(=O)OC(C)(C)C)c(C)c1 (stereo not drawn),-,.,.,.,-
Cc1cccc(NC(=O)c2cc(-c3ccc(C)s3)nc3ccccc23)n1,11µM,-,-,-,-
Cc1ccc(-c2nc3cc(N)ccc3o2)cc1,0.6µM,0.45µM,0.45µM,0.33µM,0.71µM
NC(=O)C1(N2CCCCC2)CCN(c2nc(-c3ccc(Br)cc3)cs2)CC1,-,-,-,-,-
CCCCn1c(N)c(N(CC(C)C)C(=O)C2CCN(S(=O)(=O)c3ccc(C)c(C)c3)CC2)c(=O)[nH]c1=O,-,-,-,-,.
O=C(OCC(=O)N1CCCCCC1)c1ccc[nH]c1=O,.,.,.,-,.
CCOC(=O)C(C(=O)OCC)C(C[N+](=O)[O-])c1ccccc1 (stereo not drawn),-,-,-,-,-
CCOc1ccc(-c2nc(=S)[nH][nH]2)cc1,15µM,?,-,?,?
Cc1ccc2c(COC(=O)CNC(=O)c3ccccc3)cc(=O)oc2c1,19µM,-,-,-,-
CNC(=S)N/N=C/c1ccc(-c2ccc(C(=O)O)cc2)o1,17µM,-,?,?,.
CCC(C)NC(=O)CSc1nc2cc3c(cc2c(=O)n1CCCC(=O)NCCc1ccc(OC)c(OC)c1)OCO3 (stereo not drawn),-,.,.,.,.
